The compounds below were run on Plasmodium falciparum (assay: GSK_TCMDC: Inhibition of Plasmodium falciparum Dd2 in whole red blood cells, using parasite LDH activity as an index of growth. Test compounds present at 2uM).
Assay type: functional

| SMILES | Inhibition [%] |
| --- | --- |
| COc1ccc2ccccc2c1CCCCN1CCN(CC(c2ccc(F)cc2)N2CCC(N3CCCC3)CC2)CC1.O=C(O)C(F)(F)F (configuration not stated) | 73 |
| O=C(Nc1ccc(N2CCCN(Cc3cccc(F)c3)CC2)cc1)c1ccccc1.O=C(O)C(F)(F)F | 95 |
| O=C(C=Cc1ccc(Cl)c(Cl)c1)NCCCCCN1CCCC(CCCNC(=O)c2sc3ccccc3c2Cl)C1 (configuration not stated) | 32 |

The compounds below were run on HepG2 (assay: GSK_TCMDC: Percent inhibition of human HepG2 cell line. Test compounds present at 10uM.).
Assay type: functional

| SMILES | Inhibition [%] |
| --- | --- |
| Oc1c(C(Nc2nc3ccccc3s2)c2ccc(OC(F)F)cc2)ccc2cccnc12 (configuration not stated) | 62 |
| O=C(Nc1cc2cc(-c3ccc(CN4CCCCC4)cc3)ccc2n2cnnc12)NC1CCCC1 | 78 |
| CCn1cc(C=C2Oc3c(ccc(O)c3CN3CCCCC3)C2=O)c2ccccc21 | 0 |
| Cc1cccc2nc(-c3cccc(-c4cccc(NC(=O)c5ccc(=O)[nH]n5)c4)c3)[nH]c12 | 10 |
| CC(CN1CCN(C)CC1)C(=O)Nc1cccc(-c2cccc(-c3nc4ccccc4[nH]3)c2)c1 (configuration not stated) | 23 |
| CS(=O)(=O)Nc1ccc2[nH]cc(C3CCN(CC(O)C4CCN(C(=O)/C=C/c5ccc(Cl)c(Cl)c5)CC4)CC3)c2c1.O=C(O)C(F)(F)F (configuration not stated) | 28 |
| Cc1cc(-c2cccc(CNC3CCCC3)c2)ccc1S(=O)(=O)NCCN1CCCC1.O=C(O)C(F)(F)F | 38 |
| O=C(CCNc1ccnc(NCC2CCCCC2)n1)Nc1ccccc1.O=C(O)C(F)(F)F | 55 |
| CN1CCN(c2ccnc3ccc(NC(=O)Nc4ccc(-c5ccncc5)c(C#N)c4)cc23)CC1 | 32 |
| Cc1noc(C)c1-c1ccc2c(Nc3nccc4ccccc34)c(C(N)=O)cnc2c1 | 100 |
| COc1cc(Cc2cnc(N)nc2N)cc(OCCn2ccccc2=O)c1OC | 4 |
| O=C(/C=C/c1ccc(C(F)(F)F)cc1)NCCCCCN1CCN(C(=O)Nc2ccc(Cl)cc2)CC1 | 37 |
| CCCCCc1cnc2nc(N)nc(N)c2c1.O=S(=O)(O)CCO | 72 |
| Br.Oc1ccc(CCNCCCCCCNCCc2ccc(Br)cc2)cc1O | 2 |
| N#Cc1ccc(CN2CCCN(Cc3cccc(NC(=O)c4cc5ccccc5s4)c3)CC2)cc1.O=C(O)C(F)(F)F | 31 |
| CC(C(=O)NC1CCN(c2ccnc(Nc3ccc(F)cc3)n2)C1)c1ccc(Cl)cc1 (configuration not stated) | 17 |
| COc1ccc2ncc(F)c(CCN3C4CCC3CC(NCc3ccc5c(c3)OCCO5)C4)c2n1.Cl (configuration not stated) | 27 |

| SMILES | Inhibition [%] |
| --- | --- |
| COc1cccc2c(N/N=C/c3ccccc3[N+](=O)[O-])ccnc12 | 8 |
| CCC[C@@H]([C@@H](CC(C)C)C(=O)N[C@@H](CCCCNC(=O)c1ccccn1)C(=O)Nc1nccs1)N(O)C=O | 0 |
| C=C[C@H]1CN2CC[C@H]1C[C@H]2[C@H](O)c1ccnc2ccc(OC)cc12.O.O=S(=O)(O)O | 0 |
| Cc1ccc2c(=NN=CC=Cc3ccccc3)cc(C)[nH]c2c1 | 3 |
| CN(c1ccc(NC(=O)Nc2cccc(Cl)c2)cc1)c1ccnc(N)n1.Cl | 75 |
| Cc1nc(NCCc2c[nH]cn2)cc(NCc2ccccc2)n1 | 5 |
| O=C(NC1CCN(Cc2ccccc2)CC1)c1ccc(-c2nc3cc(Cl)c(Cl)cc3[nH]2)s1 | 17 |
| CCCSc1nc2c(c(=O)n1CCc1ccccc1)C1(CCCC1)Cc1ccccc1-2 | 46 |
| COc1ccc(NC(=O)/C=C/c2ccccc2Cl)cc1OCCN1CCC(Cc2cc3ccccc3[nH]2)CC1.Cl | 56 |
| O=C(C=Cc1ccc(Cl)c(Cl)c1)NCCCCCN1CCCC(CCCNS(=O)(=O)c2cccc3cccnc23)C1 (configuration not stated) | 37 |
| COc1ccc(NC(=O)N2CCCN(CCCCCNC(=O)/C=C/c3ccc(Cl)cc3)CC2)cc1Cl | 15 |
| CC(C)CCNC(=O)C1Cc2c([nH]c3ccc(Br)cc23)C2(CCN(CCc3ccccc3)CC2)N1 (configuration not stated) | 25 |
| Oc1ccc(CN2CCC(N3CCN(CCc4ccccc4)CC3)C(O)C2)cc1Cl (configuration not stated) | 0 |
| Cc1nc(C)c(-c2ccc(C(=O)c3ccc(Cl)cc3)cc2)c(O)c1Br | 10 |
| COc1ccc(-c2ccccc2OCCCNc2nc(NCCc3ccc(O)cc3)nc(N3CCNCC3)n2)cc1.O=C(O)C(F)(F)F | 36 |
| CCOc1ccccc1N1CCN(CCCNC(=O)/C(=C/C=C/c2cc3cc(Cl)c(Cl)cc3[nH]2)OC)CC1 | 45 |
| Cl.O=C(Nc1ccc(Cl)cc1)Nc1cccc(-c2cc(CNCCc3ccccc3)oc2-c2ccncc2)c1 | 40 |

From ChEMBL document CHEMBL1157539, “Thousands of chemical starting points for antimalarial lead identification” (Nature, 2010)
